Results from the supplement of paper PMC3334620.
The full ranking holds about 33,000 sequences; the median of “E-score (-0.5 to 0.5)” is about -0.016, and the highest 2% start at about 0.32. The full list was thinned out, with the highest values kept by preference.

Molecular target: T1, Stp1 (UniProt B3LFK1)
T1 sequence: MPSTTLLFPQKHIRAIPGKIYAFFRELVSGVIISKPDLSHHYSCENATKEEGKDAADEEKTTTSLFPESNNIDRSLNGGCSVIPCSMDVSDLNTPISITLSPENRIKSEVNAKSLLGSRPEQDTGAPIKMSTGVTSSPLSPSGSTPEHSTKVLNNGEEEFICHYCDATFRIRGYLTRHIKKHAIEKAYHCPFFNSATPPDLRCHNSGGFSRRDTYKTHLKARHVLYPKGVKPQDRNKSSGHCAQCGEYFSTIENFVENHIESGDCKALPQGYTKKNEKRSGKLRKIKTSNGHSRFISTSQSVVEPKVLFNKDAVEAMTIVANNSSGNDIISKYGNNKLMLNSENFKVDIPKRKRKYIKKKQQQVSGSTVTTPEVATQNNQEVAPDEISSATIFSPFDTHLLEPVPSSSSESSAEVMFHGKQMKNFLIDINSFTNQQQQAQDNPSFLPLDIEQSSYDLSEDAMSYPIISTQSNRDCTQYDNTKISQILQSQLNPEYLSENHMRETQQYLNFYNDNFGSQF
Test: PBM E-score (8-mer binding enrichment) (E-score (-0.5 to 0.5)); higher = stronger / more preferred TF binding
Conditions: protein concentration: 200 nM; construct: GST-full length
Outline: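 Detection of bound protein used fluorescent anti-GST, with scans normalised by masliner. The proteins were GST-tagged yeast transcription factors applied at about 100-200 nM to universal all-10-mer Agilent arrays made double-stranded by primer extension. Each ungapped eight-base word, pooled with its reverse complement, was scored with an E-score from the Universal PBM Analysis Suite.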

Sequence	PBM E-score
CATGGCGA	-0.0243
GGGGCAAC	-0.107
GCAGCGCC	0.33
ACCGTGCA	-0.0437
CACGTAGG	-0.104
GTGCGGCA	0.469
GAGGACAA	-0.101
TGGCTCAA	0.00085
CCCCGCCC	0.139
AGAGGCAT	0.242
GCACTCGA	-0.0637
CATTGCGG	0.158
ACCTAGCC	-0.186
CCGTATGC	0.331
CACACGGA	0.253
ATACTCAG	0.06
AAGAGCCT	0.134
AGCGCCAC	0.13
AGGCAAAC	0.118
CCTCGCAG	-0.0486
AGTATAAA	0.297
ACTAAGGA	-0.105
ACGGCATG	0.422
CTCCGTAC	0.184
CGGCTTGA	0.0356

Sequence	PBM E-score
AACGGCAC	0.472
CGGTGCAG	-0.0834
AAAAGAAC	0.0475
CTTGCCTC	0.0687
AACCTATG	0.053
CGCGCGAA	0.129
ACGCCGGG	-0.0857
AGAAAGCA	0.158
TTTATAAA	0.376
CACTCTCG	-0.0668
AGCCTTTC	-0.0105
AGGCATTC	0.106
CGACTACC	-0.22
AATGGTCT	-0.0756
GGCCGTAC	0.424
TCCGTCCA	-0.122
ACGGCAAA	0.45
AGGCATTA	0.228
GGGCGCGA	0.28
ACCGCGGC	0.384
TAAGATGA	0.0182
GGGCGTCA	-0.037
ATCCGTAG	0.112
TACGGCCA	0.214
AACGGCAA	0.432

Sequence	PBM E-score
ACGAGCCT	-0.0868
ACAGATAA	-0.0189
AGCTATGA	-0.183
ACCAACGG	0.173
TCTTTGCA	0.165
AGCCTCGG	-0.0283
ACAGCCGA	-0.0659
AGGTGGCA	0.218
CCCGGTTA	-0.0439
GTCTAAGA	0.0284
ATGGGAAC	-0.132
CAGTGCCG	0.453
ACCGGCTC	-0.0667
CAGTGCCC	0.108
CGCCGAAC	0.347
TGCGGCCA	0.233
AACCGCGC	0.167
AGCGGCTA	0.165
ATCGGCGG	0.262
CGCGCGTC	0.16
AAACGCCG	0.428
CCGGCATC	-0.0881
AGTATATG	-0.0746
ACATGCCG	0.369
ATGCCGTC	0.406

Sequence	PBM E-score
ACGGCTTG	0.335
TAAGGCGA	0.315
AGCCTCGA	-0.172
CGATCGAG	0.0366
CGCACCGA	0.0478
GGCTTGGA	-0.128
AGGCAATC	0.114
CAGAACGA	0.00724
GGCGCTGA	0.327
CTCGCGCC	0.295
CCGCCGGA	0.0267
AGTCGCCA	-0.199
CATTAAAA	0.245
ACAGCGCC	0.249
AGCAGCGC	0.0916
CGCGGCGA	0.451
ACGTACGG	0.292
ACAGCCGT	0.354
GCCGCGCC	0.46
CGTGCGGC	0.476
CAAGACCA	-0.15
ACGTAGTA	0.103
GAGGCCCC	-0.125
GCCGCGTA	0.465
ATTCTTCG	0.00242

Sequence	PBM E-score
CCCGTGCG	0.332
CGCATCGA	0.0903
GCGTGCGA	-0.0235
CGGCTCAA	0.351
AGCCCCTG	-0.353
CGCCATCA	-0.144
AACGCCCC	0.213
AGACACGG	0.363
GCGGCTCA	0.461
CTTGCGCA	0.223
AACCTGTC	-0.17
CCGGCAAA	0.116
CCGCGTCA	0.214
AGGGCTAG	-0.207
ACGGCGAT	0.479
ATGCCGAC	0.0658
CACCGTAA	0.00961
CAAAGGCA	0.184
CCACGGAG	0.159
AACGCTCC	-0.122
CTGCCCCC	-0.327
AGGCGATC	0.128
TGCCTCAA	-0.019
AGACGGCC	0.121
GCGGCTTA	0.234

Sequence	PBM E-score
AGGCGCAG	0.188
CATAGTCA	-0.195
GAGGCGAA	0.206
ATGCCGAA	0.311
CGCCGCCC	0.346
AAGCCGTG	0.419
AAGGCATG	0.158
AAGCAGGA	-0.113
CCAGAACC	-0.154
TATCTCCA	0.103
AATTCTGA	0.131
TGACGGCA	0.175
CACCCAGA	-0.257
CAATCCAC	-0.128
GCGCTGCA	0.232
GGAGTACA	-0.00077
CCGTACGG	0.341
CCCTTTCC	-0.11
ACATGGCC	0.147
CACGGCCG	0.338
ATATATTA	0.329
ACGCGGAT	0.236
AAGAGGCT	0.0613
AAACGCTT	-0.0887
GGGCGGGA	-0.11

Sequence	PBM E-score
ATTCCGTA	0.106
AAGTTATC	-0.0807
AAACATTT	0.0291
ACGGGGCC	-0.0286
ACGGCTAA	0.377
GCATGAGA	0.151
GGGCGAGA	-0.132
GCTTAGAC	-0.11
CTCCGTGC	0.228
ATCGGCGC	0.342
ACTTTACG	0.0861
CCCGTGGC	0.046
CCCGTTCA	-0.132
AGAGAGTC	-0.173
CGATTCCG	-0.0394
AGCCGTTA	0.159
ATGCCACA	0.243
AACGGGGG	-0.316
AGCTTACA	0.0627
ACGGCAGT	0.403
CCGTACAA	0.35
AAACGGTG	0.1
GCGGCAGC	0.334
AGTCTCCC	-0.272
ACGGGGCT	-0.161

Sequence	PBM E-score
ACTTTGTC	0.0794
AGCCTTGA	-0.0777
ACAAGGCC	-0.026
GCGCCGAC	0.309
CCGGCTCG	-0.0179
CCGTACGA	0.298
ACCTCCCG	-0.269
CGATGCCG	0.415
GAATAGTC	-0.205
ACCAGAGC	-0.0074
ACCGTTGA	-0.134
ATTTGGAA	0.0474
CGGCAGCA	0.333
CTCGCCAC	-0.0166
CCACGTGC	0.215
AGTTTTGC	0.203
TATCAATA	0.0831
GAAGGCGC	0.333
CAGCCGCC	0.0812
AGTGGCAC	0.209
GGGCATAC	-0.00074
AGTGCCTC	0.347
GCGACTGA	-0.227
AGGCACCG	0.272
ATGGCGGC	0.158

Sequence	PBM E-score
GAAACGGA	0.132
GCGTCTAC	-0.155
AGCGGCCG	0.285
CGCGCCTA	0.313
AGGGCGAC	0.015
CAACACGA	0.0474
CAAGAGTC	-0.177
CTCCGCCC	-0.192
ATCCGCGG	0.13
CATGATTA	0.171
CAGGGCGG	-0.116
TGAGAAAA	0.116
CCAACCTA	-0.175
ACTTTTGG	-0.0182
AGCCGTAT	0.435
GCCGCCCA	0.111
CAATAAAG	0.217
CTAAACGA	0.0761
CCCGGCGC	0.121
GCGCTCGA	0.0767
AAGGCGAA	0.197
GATTGTCC	-0.0756
CCAATAGG	0.0256
CTAGGTTA	0.00212
GACGCCGA	0.304

Sequence	PBM E-score
CCAAGCCC	-0.241
CGACTCGA	-0.115
GGGCACCC	-0.0477
AACGCCCA	0.122
TAAGTCAA	-0.0101
ACCGAAAT	0.0238
CTCACAAA	0.109
GCCGCCAC	0.0605
GGCATCGA	0.327
AGGGCCGC	0.168
GCCGAGGC	0.357
CGATTAGA	0.083
AAAGCCGG	0.135
AGACGGGA	-0.12
ACTGGAAG	-0.2
AAGCGCTG	-0.0462
CACGAGGC	0.415
AAGTCTGT	-0.193
CCGTCATA	0.0738
ACCGCCGC	0.389
GTATATTA	0.159
CCCGCGCA	-0.0346
ATACCACA	0.0264
AACGGCTG	0.0994
ACCGCACA	-0.0115

Sequence	PBM E-score
GCATTGGC	-0.0163
CGAAGTGA	0.00778
ACCCGTAG	-0.36
CCCTAAAC	-0.193
GCGGCGTA	0.433
ACGTAGAT	-0.0617
CGGCACCA	0.462
AATCGCCT	0.302
AGCCGTTC	0.424
AGGGAGTG	-0.0747
CACTCGGC	0.28
ACACGGCG	0.488
CCCCCGTA	-0.238
TCGCGACA	-0.0531
CATAAGGG	-0.0274
ATTGCGCG	0.32
AGGGCGAG	-0.12
ACGAGGCG	0.457
CCTGGCCG	-0.105
CCCGTAAC	-0.112
ATCGAAGA	0.171
GCAGCGGC	0.32
CCTGCGGC	0.331
AATTCTCC	0.0125
TATCAGAA	0.22

Sequence	PBM E-score
TATAAATA	0.198
AACCGTGC	0.26
GCCGCTCC	0.398
ACCGCAGC	-0.119
GCCGTATA	0.475
ACGCGCCA	0.0175
CAGCGATC	-0.127
CGACGCCA	0.106
CCGTATCG	0.215
CCGCGGGA	0.218
GCGCGGCC	0.4
ATAGAAAT	0.197
AAGGATGC	-0.187
AGCGGAAC	-0.0267
TAAGTCGA	-0.123
CCGAACGG	0.334
GTCGCAAC	-0.0752
ATCTTAAA	-0.0445
AGGCGCCT	0.383
CCACTGGA	-0.241
AAGCGCCG	0.465
GTGCCTGA	-0.105
CAATGCCA	0.0614
ATGCGCGG	0.307
ACAGATAG	-0.0308

Sequence	PBM E-score
AGGCGCTA	0.358
CGGCGTAA	0.39
AATGTCCT	-0.246
AATAAATG	0.219
ATCGTCTG	0.0798
CAAAGGGG	-0.262
AGGCGTCA	0.172
CACACGGG	0.235
GCCTGGAA	-0.133
ATGGCTCG	-0.0567
TAGCGCTA	-0.0704
ATAGTTTG	0.121
GGCGCGTA	0.186
CCCTGTCG	0.0867
AAAGCCAC	0.123
ATCTTTGC	0.262
CGGCGGTA	0.335
CCGCCACG	0.0257
GCCTCGAC	0.0115
CCGTTCCG	0.318
ACGAGGGA	-0.0556
AGCCGAGG	0.142
AACTATCG	-0.203
AGATGAGG	-0.192
CCGCGCCA	0.252

Sequence	PBM E-score
CCGCGCGG	0.469
ACGGCCCT	0.275
CCGCACCG	0.288
TACTCTAA	0.034
ATGCCTTG	0.274
CGGCGGGA	0.207
GCCGCGAC	0.282
ACGGTGCG	0.173
AGGGTAAC	-0.165
ACACCGCG	0.0308
CCAAGGCG	0.341
ACGGCGGG	0.289
GTCTGTCA	-0.00712
ACATTAAT	0.0799
CCCCTGCC	-0.198
AGCTGCTC	-0.127
GGGCAAAA	0.142
ATGAGGCC	0.0892
CACCTGCC	0.055
CAGGCACG	0.174
GCTCAGAA	0.00512
AACTTCAT	0.092
